Assay outcomes: PubChem, several laboratories
This is a sample that favours compounds with a hit; in the whole collection about 12% have one here.
WT yeast gro inh = growth inhibition of WT yeast, mitochondrial fusion screen. 190,000 compounds, 2.1% hits. inhibition, % at 10 µM. mitochondrial fusion phenotypic screen, WT strain; in the data active = inhibition above about 58%; tested in S. cerevisiae
INS promoter inh = TRM-6 insulin promoter activity inhibition; AID 1273; 130,000 compounds, 0.9% hits; TRM-6 cells (human fetal islet line), insulin promoter-eGFP reporter, imaging; reporter expression induced with tamoxifen; inhibition, % at 2 µM;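 active = inhibition above the mean plus 3 SD, with well images judged a real hit on visual review, cut at about 60% in these data, passing the limit was not always enough; inconclusive = inhibition over the cutoff but images rejected on review; inactive = inhibition not above the cutoff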
ROMK primary = modulators of human ROMK potassium channel; Tet-inducible ROMK, thallium flux fluorescence; actives lie on both sides; 130,000 compounds, 2% hits; B-score at 10 µM;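 active = signal ratio slope over the read window, or its plate-corrected B-score, at least 3 SD from the plate mean, either direction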;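 also: B-score of the F/F0 ratio slope over 7 to 12 s after thallium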
Ins promoter up = MIN6 insulin promoter up-regulation; MIN6 insulin promoter-GFP reporter, high-content imaging; hits give high values; z-score at 5 µM; 190,000 compounds, 0.3% hits;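 active = z-score above 3 at 5 µM with at least 500 cells counted in the well; inconclusive = wells under 500 cells, flagged as cytotoxic or low count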
Lmaj promast = Leishmania major promastigote growth inhibition; Leishmania major promastigotes, resazurin fluorescence viability; inhibition, % at 10 µM; 200,000 compounds, 9% hits; in the data active = inhibition above about 50%;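 also: promastigotes grown with compound for 44 hours at 28 °C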
Cl transport mod = modulators of human KCC2 chloride dependent transport; KCC2 cells, thallium flux FluoZin-2 fluorescence; AID 1456; Q9H2X9; B-score of Tl+ flux slope (higher = more flux/activation; lower = inhibition) at 10 µM; 190,000 compounds, 2.2% hits;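 active = thallium flux slope and its plate-corrected score both differing from the plate sample mean at a set confidence after two filtering rounds, in either direction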;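 also: slope of fluorescence scaled to starting intensity during 10 to 20 s after thallium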
Numbers stand for hits; i = inactive; ? = inconclusive; nt = no result given.

SMILES	WT yeast gro inh	INS promoter inh	ROMK primary	Ins promoter up	Lmaj promast	Cl transport mod
COc1ccc(CN(Cc2cccnc2)S(=O)(=O)c2ccc(-n3cnnn3)c(C)c2)cc1OC	i	nt	i	nt	86.6	i
O=C(NCc1cccnc1)C(=O)NCC(c1ccco1)N1CCN(c2ccccc2)CC1 (stereo not given)	i	i	i	i	52	i
O=S(=O)(c1cccc(F)c1)N1CCc2sccc2C1c1ccc(OC(F)(F)F)cc1 (stereo not given)	nt	nt	nt	i	nt	i
COC(=O)c1cn(C(=O)c2cccs2)c2ccccc12	i	i	nt	i	i	i
CC(C)=CCC/C(C)=C/CC(C)(C)CNCCN1CCNCC1	i	i	nt	i	100	i
COc1ccc(COc2cc(-c3cccc(OC)c3)nc3ccc(NC(=O)c4ccc(N(C)C)cc4)cc23)cc1	i	i	i	i	84.2	i
O=C(Nc1ccc(S(=O)(=O)NCc2cccnc2)cc1)c1ccco1	i	nt	nt	i	i	i
COc1cc(CC(=O)Nc2cccc(SC)c2)cc(OC)c1OC	i	75.0	i	i	i	i
CCOc1cc(CNCc2cccs2)cc(Br)c1OCC	i	nt	i	i	i	i
Cc1ccc(/C=N/NC(=S)N2CCOCC2)cc1	i	i	i	i	i	31.9
COc1ccc(S(=O)(=O)N2CCOCC2)cc1NC(=O)c1ccc2c(c1)OCCO2	i	nt	i	i	i	i
Cc1nn2c(nc(N3CCCCC3)c3ccccc32)c1C=O	i	i	i	i	53	i
CCCC1=[N+](CC)CCn2c(C)ccc21	i	i	nt	i	i	i
CC(Cc1ccccc1)C(=O)NCc1ccncc1 (stereo not given)	i	i	i	i	i	i
COC(=O)c1cc(=O)n(-c2ccccc2)c(=Nc2ccccc2)s1	i	i	i	i	87	i
Cc1nc2ccc(NC(=O)c3ccc(S(=O)(=O)N(C)c4ccccc4)cc3)cc2s1	i	i	i	i	99	i
CCOc1ccc2c(c1)nc(NCCCO)n2Cc1ccccc1	nt	nt	nt	i	nt	i
S=C1NC2=C(CCC/C2=C\c2ccccc2)C(c2ccccc2)N1 (stereo not given)	i	i	nt	i	i	i
O=C1C(NS(=O)(=O)c2cccs2)=C(N2CCOCC2)C(=O)c2ccccc21	nt	nt	nt	i	nt	i
CCN1CCN(CC(=O)Nc2sc3c(c2C#N)CCC(C)C3)CC1 (stereo not given)	i	nt	i	i	100.4	nt
N#Cc1c(N2CCCC(O)C2)nc(N)c2c(N)nc3c(c12)CC(=O)N3C12CC3CC(CC(C3)C1)C2 (stereo not given)	i	i	nt	i	99	i
Cc1cc(C(C)(C)C)ccc1OCCOCCN1CCCC1	i	i	i	i	96	i
CS(=O)(=O)N(CC(=O)N1CCCCCC1)c1ccccc1	i	i	i	i	i	i
CCN1CCCC1CN(Cc1cc2cc(C)ccc2[nH]c1=O)C(=O)Nc1ccccc1OC (stereo not given)	i	i	nt	i	i	i
CN(C)CCNc1ncnc2c1cnn2-c1ccc(Cl)cc1	i	nt	nt	i	98.4	i
SMILES	WT yeast gro inh	INS promoter inh	ROMK primary	Ins promoter up	Lmaj promast	Cl transport mod
Cc1ccc2nc(-c3ccc(NC(=O)COC(=O)c4cncc(Br)c4)cc3)sc2c1	i	nt	nt	i	i	i
Cc1ccc2nc(C)c(C(=O)N/N=C/c3ccco3)cc2c1	i	i	i	i	i	i
O=S(=O)(Nc1ccc(-c2csc(-c3ccccc3)n2)cc1)c1ccccc1	90.6	i	i	nt	i	i
O=C(Cc1cn(Cc2cccc(Cl)c2)c2ccccc12)N1CCCCCC1	68	i	nt	i	99	i
CN(CC#CC(O)(c1ccccc1)c1ccccc1)C(C)(C)C	nt	nt	nt	i	nt	i
CC(OC(=O)c1ccccc1Oc1ccccc1)C(=O)NC1CC1 (stereo not given)	i	nt	i	i	i	i
Cc1ccccc1-n1c(SCc2cccc(F)c2)nc2[nH]ncc2c1=O	i	i	nt	i	i	i
Fc1cccc(-c2cc3nc4c(c(N5CCOCC5)n3n2)CCCC4)c1	i	i	nt	i	i	i
O=C(NCc1ccccn1)C1C2C=CC(C2)C1C(=O)Nc1ccc(F)cc1 (stereo not given)	i	i	i	nt	76	i
CCOc1cc(CNCCO)cc(Br)c1OCc1ccc(Cl)cc1Cl	i	i	nt	nt	101	nt
O=S(=O)(Cc1ccccc1)N1CCC(c2nc(-c3cccs3)no2)CC1	i	i	i	i	i	nt
COc1ccc2c(CC(=O)Nc3ccccc3N3CCOCC3)coc2c1	nt	nt	nt	i	nt	i
O=C(O)c1ccc(NS(=O)(=O)c2ccc(Cl)cc2)cc1	i	i	nt	i	i	i
C=CCSC1=NC(=O)/C(=C/c2cccs2)S1	i	i	-5.66	i	i	i
CCOC(=O)CSc1ccc(-c2nc3cc(C)c(C)cc3[nH]2)cn1	i	i	nt	i	57	i
COc1cc(S(=O)(=O)N2CCCCC2)c(OC)cc1Br	i	i	i	i	i	i
Cn1c(N)c(C(=O)COC(=O)COc2ccc(C#N)cc2)c(=O)n(C)c1=O	nt	nt	nt	i	nt	i
CCN(CC)S(=O)(=O)c1cccc(C(=O)N/N=C(\C)c2ccc(O)cc2O)c1	i	nt	i	i	67.9	i
CC(C)(C)C(=O)CNCC(=O)C(C)(C)C	i	i	i	i	i	i
c1ccc(Nc2nc3ccccc3[nH]2)nc1	i	i	nt	i	100.1	i
CC(C)(C)C1(C)OC(=O)C(=Cc2ccc(OCC(=O)Nc3ccccc3)cc2)C(=O)O1 (stereo not given)	i	i	i	i	i	i
CN(C)S(=O)(=O)c1cccc(NC(=O)c2cncc(Br)c2)c1	i	i	i	i	88.0	i
COc1ccc(N/N=C(/N=Nc2nc(C)cc(=O)[nH]2)c2ccccc2)cc1	i	i	i	?	100	i
COc1ccccc1C(c1nnnn1CCc1ccccc1)N1CCN(c2ccccc2)CC1 (stereo not given)	i	nt	nt	i	i	i
Cc1cccc(-c2nnc(SCC(=O)Nc3cccc(C(=O)N4CCOCC4)c3)n2C)c1	i	nt	i	i	i	i
SMILES	WT yeast gro inh	INS promoter inh	ROMK primary	Ins promoter up	Lmaj promast	Cl transport mod
Cc1cccc(NC(=O)c2cc3n(n2)C(C(F)(F)F)CC(c2ccc4c(c2)OCO4)N3)c1 (stereo not given)	67	i	nt	i	i	i
O=C(COc1ccccc1Cl)NNC(=O)C1CCCO1 (stereo not given)	i	i	nt	i	i	nt
O=C1CSC(=NC2CCCCC2)N1	84	i	nt	i	i	i
CC(C)c1ccc(NC(=O)c2sccc2-n2cccc2)cc1	67	i	i	i	i	i
CCOc1nc(-c2ccccc2)ccc1-c1noc(COc2ccccc2)n1	i	i	nt	i	i	i
CCN1CCN(CC(=O)Nc2ccccc2)C(=O)C1=O	i	nt	nt	i	i	i
Cc1ccc2c(c1)c1c(n2CC(O)Cn2nc(C)c(Br)c2C)CCCC1 (stereo not given)	76	i	i	nt	i	i
CCC1C(=O)Nc2ccccc2N1C(=O)c1ccc(Cl)nc1 (stereo not given)	i	nt	i	i	i	i
O=S(=O)(c1cccc2nsnc12)N1CCN(C/C=C/c2ccccc2)CC1	i	nt	i	i	81	i
COc1ccc(N=C2SC(CC(=O)Nc3ccccc3)C(=O)N2CCc2ccccn2)cc1 (stereo not given)	i	i	i	i	60	i
CN=C(Nc1ccc(C)c(C)c1)SC1CC(=O)N(c2ccc(OC)cc2)C1=O (stereo not given)	i	nt	nt	i	74	nt
COc1cc(O)cc(O)c1C(=O)/C=C/c1ccccc1	i	nt	nt	i	i	i
